Experimental data reported in PubChem BioAssay AID504832 (National Center for Advancing Translational Sciences (NCATS), 2011).
Among all 310,000 compounds or so, about 18,000 (5.8%) were called active. About 22% were inconclusive and are not listed. What follows is part of a selection rich in actives, with near analogues and random picks from the rest. Where a call stands in place of a potency, no number is given. Values without a mark were called inactive. Calls come from the whole dose curve; as a rule, active = well fitted inhibition curve with a large enough effect; inconclusive = small, poorly fitted or top-dose-only effect, or another doubt; inactive = no such curve, though single readings can be large or run the other way.

Experiment: Primary qHTS for delayed death inhibitors of the malarial parasite plastid, 48 hour incubation
Conditions: P. falciparum luciferase growth in erythrocytes; series mostly up to 28.7 µM
In short: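 Here the parasites carry a stable luciferase gene and grow inside erythrocytes in Albumax-based RPMI medium with compound for one erythrocytic cycle. Activity is scored as loss of luminescent signal.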
Potency is the fitted concentration of half-maximal effect.

Q: With `Cc1ccc(C(=O)OCC(=O)NCc2cc(C)c(O)c(C)c2)cc1S(=O)(=O)N1CCCCC1` as the compound, how does the Potency read?
A: Its Potency is 8.28 µM (active).

Q: Which Potency does the source give for `Cn1c(SCC(=O)NC2CCCCC2)nnc1-c1ccc(N)cc1` here?
A: Its Potency is “inactive”.

Q: For `COc1ccccc1CNC(=O)C1CCN(S(C)(=O)=O)CC1`, which Potency is on record?
A: Its Potency is “inactive”.

Q: For `Cc1ccc(C)c(N2CCN(C(=O)CCc3nc4ccccc4[nH]3)CC2)c1`, which Potency is on record?
A: Its Potency is “inactive”.

Q: Which Potency does the source give for `Cc1ccc(OCC(=O)NCCCNC(=O)c2ccco2)cc1C` here?
A: The Potency was “inactive”.

Q: For `CC(=O)N1CCCc2cc(S(=O)(=O)N3CCCC(C(=O)NCc4ccc(Cl)cc4)C3)ccc21` (centres undefined), which Potency is on record?
A: Its Potency is “inactive”.

Q: Which Potency does the source give for `O=C1c2oc3ccc(Br)cc3c(=O)c2C(c2cccc(F)c2)N1CCO` (centres undefined) here?
A: The Potency was “inactive”.

Q: Which Potency does the source give for `COC(=O)c1ccc(COC(=O)CNC(=O)c2cccc(OC)c2)o1` here?
A: The Potency was “inactive”.

Q: For `Oc1cccc(/C=N/Nc2ccc(Cl)nn2)c1O`, which Potency is on record?
A: The Potency was 0.415 µM (active).

Q: With `CCOC(=O)c1cc(Sc2ccccc2N)cc(C(=O)OCC)n1` as the compound, how does the Potency read?
A: The Potency was 0.147 µM (active).

Q: For `Cc1nc(S(=O)(=O)c2ccc(Br)cc2)nc2c1CCC2`, which Potency is on record?
A: Its Potency is “inactive”.

Q: With `CCCCCCCNC(=O)C1(CC2CC(c3cccc(Br)c3)=NO2)CCN(C(=O)c2cc(OCC)c(OCC)c(OCC)c2)CC1` (centres undefined) as the compound, how does the Potency read?
A: The Potency was 0.657 µM (active).

Q: For `CC1CCCCC12NC(=O)N(CC(=O)Nc1ccc(S(=O)(=O)Nc3ncccn3)cc1)C2=O` (centres undefined), which Potency is on record?
A: The Potency was “inactive”.

Q: Which Potency does the source give for `Cc1ccc(C)c(C(=O)N2CCC(n3nccc3NC(=O)C3CC3)CC2)c1` here?
A: Its Potency is “inactive”.

Q: For `O=C(CN1C(=O)NC2(CCCC2)C1=O)OCCOc1ccc(F)cc1`, which Potency is on record?
A: The Potency was “inactive”.

Q: With `Cc1ccccc1NCC(=O)N/N=C\c1ccc([N+](=O)[O-])s1` as the compound, how does the Potency read?
A: Its Potency is 9.28 µM (active).

Q: With `CSCCC(NC(=O)c1ccco1)C(=O)NCCc1ccc(F)cc1` (centres undefined) as the compound, how does the Potency read?
A: Its Potency is “inactive”.

Q: Which Potency does the source give for `O=C(Cc1ccc(-c2ccccc2)cc1)NC(c1ccccc1)c1ccccc1` here?
A: Its Potency is 13.1 µM (active).

Q: For `O=C(CSc1nccc(=O)[nH]1)Nc1ccc(N2CCOCC2)c(Cl)c1`, which Potency is on record?
A: The Potency was “inactive”.

Q: With `O=C(c1ccco1)N1CCN(C(=S)Nc2cc(F)cc(F)c2)CC1` as the compound, how does the Potency read?
A: Its Potency is “inactive”.

Q: With `CCOc1ccc2[nH]c(=O)c(C(c3nnnn3CCOC)N3CCOCC3)cc2c1` (centres undefined) as the compound, how does the Potency read?
A: The Potency was “inactive”.

Q: For `O=C(CCc1c[nH]c2ccccc12)NCCOc1ccccc1`, which Potency is on record?
A: Its Potency is “inactive”.

Q: For `CC(C)Cc1cc(C(=O)NCCc2ccccc2)no1`, which Potency is on record?
A: The Potency was “inactive”.

Q: With `O=S1(=O)N=C(N(CCO)/N=C/c2ccccc2F)c2ccccc21` as the compound, how does the Potency read?
A: Its Potency is “inactive”.

Q: With `C/C(=N\NC(=S)NC(C)C)c1ccc(C(C)(C)C)cc1` as the compound, how does the Potency read?
A: Its Potency is “inactive”.

Q: With `Cc1ccc(C)c(S(=O)(=O)Nc2cccc(-n3cnnn3)c2)c1` as the compound, how does the Potency read?
A: The Potency was “inactive”.

Q: Which Potency does the source give for `COc1cc(-c2cc(C(=O)OCC(=O)Nc3ccc4c(c3)OCO4)c3ccccc3n2)cc(OC)c1OC` here?
A: Its Potency is “inactive”.

Q: With `Cc1ccc(S(=O)(=O)N2CCN(C(=O)COC(=O)c3c(C)noc3C)CC2)c(C)c1` as the compound, how does the Potency read?
A: Its Potency is “inactive”.

Q: Which activity change, negative = inhibition does the source give for `O=C(CNC(=O)c1cccnc1)N/N=C/c1cccnc1` here?
A: Its activity change, negative = inhibition is 2.56% [at 0.00184 µM].

Q: For `O=C(NCCN1CCOCC1)c1ccc(/C=C2\Sc3ccccc3N(Cc3ccc(F)cc3)C2=O)cc1`, which Potency is on record?
A: Its Potency is 11.7 µM (active).

Q: For `COC(=O)c1ccc(Nc2ncnc3sccc23)cc1`, which Potency is on record?
A: The Potency was “inactive”.

Q: With `Cc1ccc(C)c(N2CCN(C(=O)Cn3ncn4cccc4c3=O)CC2)c1` as the compound, how does the Potency read?
A: Its Potency is “inactive”.

Q: Which Potency does the source give for `COCCNC(=O)COc1ccc(C)c(C)c1` here?
A: Its Potency is “inactive”.

Q: For `CCOC(=O)C1C(c2ccc(O)cc2)NC(=O)NC1(O)C(F)(F)F` (centres undefined), which Potency is on record?
A: The Potency was “inactive”.

Q: Which Potency does the source give for `COc1cccc(N2CC(C(=O)NCc3n[nH]c(=O)c4ccccc34)CC2=O)c1` (centres undefined) here?
A: The Potency was “inactive”.

Q: Which Potency does the source give for `Cc1nnc(SCC(=O)N/N=C/c2cn(-c3ccccc3)nc2-c2ccc(F)cc2)n1-c1ccccc1` here?
A: Its Potency is “inactive”.

Q: With `O=C(c1cccc(C(=O)N2CCN(c3ccc(F)cc3)CC2)c1)N1CCN(c2ccc(F)cc2)CC1` as the compound, how does the Potency read?
A: The Potency was 13.1 µM (active).

Q: Which Potency does the source give for `N#CCN(C(=O)COC(=O)C1CC2CCCC(C1)C2=O)c1ccccc1` (centres undefined) here?
A: The Potency was “inactive”.

Q: With `CNc1nc(Nc2ccc(C)c(Cl)c2)nc(N)c1[N+](=O)[O-]` as the compound, how does the Potency read?
A: Its Potency is “inactive”.

Q: With `CC(CC(=O)Nc1ccc(F)cc1F)S(=O)(=O)c1ccc2c(c1)NC(=O)CO2` (centres undefined) as the compound, how does the Potency read?
A: The Potency was “inactive”.

Q: For `COc1ccc(Br)cc1/C=N/n1c(C)nnc1C`, which Potency is on record?
A: The Potency was “inactive”.

Q: Which Potency does the source give for `O=C(/C=C/Nc1ccccc1OC(F)(F)F)C(F)(F)F` here?
A: The Potency was “inactive”.

Q: For `O=S(=O)(c1cccs1)N1CCN(Cc2ccccc2)CC1`, which Potency is on record?
A: Its Potency is “inactive”.

Q: With `Cn1nc(C(F)(F)F)c2cc(C(=O)N3CCOCC3)sc21` as the compound, how does the Potency read?
A: The Potency was “inactive”.

Q: For `COc1ccc(CN2CCN(C(=O)c3cc(C4CC4)nn3-c3ccccc3)CC2)cc1F`, which Potency is on record?
A: The Potency was 8.28 µM (active).

Q: Which Potency does the source give for `CCCCn1c(N)c(N(CCC(C)C)C(=O)CC2OC(=O)c3ccccc32)c(=O)[nH]c1=O` (centres undefined) here?
A: Its Potency is 8.28 µM (active).

Q: With `CCN(CC(=O)Nc1c(F)cccc1F)C(=O)c1ccc(S(=O)(=O)N2CCCCC2)cc1` as the compound, how does the Potency read?
A: Its Potency is “inactive”.

Q: With `S=C(Nc1ccc(Cl)cc1Cl)N1CCCC1` as the compound, how does the Potency read?
A: The Potency was “inactive”.

Q: Which Potency does the source give for `Cc1sc(NC(=O)C2=COCCO2)c(C#N)c1C` here?
A: Its Potency is “inactive”.
